Screens as filed in PubChem.
PLK1 PBD block: inhibitors of human PLK1 polo-box domain binding. Plk1 PBD binding of FITC phosphopeptide, fluorescence polarization. Potency, µM, hits mostly inhibitors. 2.8% of 360,000 active. AID 720504; also: series mostly up to about 57 µM; nearly all actives have a fitted effect of over 65% in size
VDR inh: blocks the human vitamin D receptor; AID 504847; 0.93% of 400,000 active; Potency, µM, most hits filed as inhibitors; P11473; VDR-SRC2-3 peptide fluorescence polarization, 2 h
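VDR–SRC2-3 interaction, FP format. Cmpds 23 nl via pintool, brief spin, 2 h ambient incubation.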
Sfp inh: Sfp phosphopantetheinyl transferase inhibition. Q9F4F7. Biochemical Sfp PPTase activity, qHTS. Potency, µM, actives largely listed as inhibitors. 3.5% of 310,000 active. AID 1490;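 also: the enzyme is Sfp with the accession as filed and its product quenches rhodamine fluorescence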
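Reaction rates are the 30-min fluorescence difference (ex 525, em 598 nm) in wells containing 15 nM Sfp, 5 uM rhodamine-CoA and 12.5 uM BHQ-2-YbbR at pH 7.6 with 10 mM MgCl2.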
ALOX12 inh: blocks human arachidonate 12S-lipoxygenase; purified 12hLO, xylenol orange hydroperoxide absorbance; Potency, µM (doses to about 108 µM), hits mostly inhibitors; 1.1% of 580,000 active
Target sequence (P18054 whole entry, looked up): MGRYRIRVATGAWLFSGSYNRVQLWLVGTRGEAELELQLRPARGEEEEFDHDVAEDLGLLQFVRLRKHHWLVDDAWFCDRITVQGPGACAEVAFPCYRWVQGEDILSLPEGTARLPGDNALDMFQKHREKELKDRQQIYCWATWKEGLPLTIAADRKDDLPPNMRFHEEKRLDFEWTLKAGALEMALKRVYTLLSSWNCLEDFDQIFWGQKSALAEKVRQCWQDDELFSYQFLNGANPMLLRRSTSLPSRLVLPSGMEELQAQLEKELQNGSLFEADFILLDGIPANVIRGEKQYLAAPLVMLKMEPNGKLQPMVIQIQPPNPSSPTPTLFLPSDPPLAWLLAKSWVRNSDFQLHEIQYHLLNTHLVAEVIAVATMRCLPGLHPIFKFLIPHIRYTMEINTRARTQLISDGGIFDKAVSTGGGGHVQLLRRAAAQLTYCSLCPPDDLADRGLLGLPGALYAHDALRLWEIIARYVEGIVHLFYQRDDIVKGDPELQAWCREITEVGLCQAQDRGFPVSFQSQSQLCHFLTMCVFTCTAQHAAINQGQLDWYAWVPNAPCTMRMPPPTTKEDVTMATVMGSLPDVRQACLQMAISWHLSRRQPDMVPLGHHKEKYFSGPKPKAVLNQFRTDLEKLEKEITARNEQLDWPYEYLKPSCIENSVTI
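Purified human 12hLO at 150 nM in 25 mM Hepes, 0.01% Triton X-100, pH 7.0, preincubated 15 min at room temperature with compound. Reaction started with 40 uM arachidonic acid, 30 min at room temperature. Hydroperoxide measured by Fe-xylenol orange, 573/405 nm absorbance ratio.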
Hits are given with their value. Sampled rows, rich in hits. Any-hit rate of the full collection: about 4.2%. Calls follow the shape of the dose curve; as a rule, active = well fitted curve in the direction sought with a large enough effect; inconclusive = small, poorly fitted or top-dose-only effect, or another doubt; inactive = no such curve, though single readings can be large; an effect the other way counts as inactive or inconclusive.

CC(C)NC(=S)N/N=C1\CCCCc2ccccc21 was read as PLK1 PBD block inactive, VDR inh inactive, Sfp inh inactive and ALOX12 inh 40µM.
`CCCCC(CC)CNC(=S)NCc1ccc(C)cc1` (configuration not stated) gave ALOX12 inh 32µM.
Screening COc1cc2c(cc1OC)CN(C(=O)c1ccc(OC)c([N+](=O)[O-])c1)CC2 returned PLK1 PBD block inactive, VDR inh inactive, Sfp inh inactive and ALOX12 inh inactive.
For Cc1cccc(Cn2nnc3c(=O)[nH]c(C4CCCN(C(=O)c5ccc(C(C)(C)C)cc5)C4)nc32)c1 (configuration not stated) the results were VDR inh inactive and ALOX12 inh inactive.
Brc1ccc(Cn2c(-c3ccc(Br)o3)nc3ccccc32)o1 was read as PLK1 PBD block inactive, VDR inh inactive, Sfp inh inconclusive and ALOX12 inh inconclusive.
For CCOC(=O)C1CCN(S(=O)(=O)c2ccc3c(c2)N(C(C)=O)CC(C)S3)CC1 (configuration not stated) the results were PLK1 PBD block 18.9µM, VDR inh inconclusive, Sfp inh inactive and ALOX12 inh inactive.
Screening Cc1cc2c(cc1C)N(C(=O)CSc1nncn1C)C(C)(C)c1ssc(=S)c1-2 returned PLK1 PBD block inactive, VDR inh inactive, Sfp inh inactive and ALOX12 inh inconclusive.
For Nc1ccc2c(c1)OC1(CCCC1)O2 the results were PLK1 PBD block inactive, VDR inh 79.4µM, Sfp inh inactive and ALOX12 inh inactive.
For CCO[C@@H]1COCC[C@H]1NC(=O)c1ccoc1COc1ccc(C)cc1 the results were ALOX12 inh inactive.
C=CCNC(=O)[C@@H]1Cc2cn(Cc3cccnc3)c3cccc(c23)[C@H](CC(C)C)N1 was read as ALOX12 inh inactive.
CCCc1cc(=O)[nH]c(SCC(=O)N2N=C(c3ccc(Cl)cc3)CC2c2ccco2)n1 (configuration not stated) was read as PLK1 PBD block inconclusive, VDR inh inactive, Sfp inh inconclusive and ALOX12 inh inconclusive.
`Cc1ccc(C)c(OCC(O)CN2CCCCC2C)c1` (configuration not stated) gave PLK1 PBD block inactive, VDR inh inactive, Sfp inh inactive and ALOX12 inh inactive.
CC[C@@]1(c2ccccc2C)C(=O)N(C(=O)OC)N1C(=O)OC was read as PLK1 PBD block 11µM, VDR inh inconclusive, Sfp inh inconclusive and ALOX12 inh inactive.
Screening N#C/C(=N\Nc1ccc(Cl)cc1)C(N)=S returned PLK1 PBD block inactive, VDR inh inactive, Sfp inh inactive and ALOX12 inh inconclusive.
`Cc1ccc2c(c1)N(CC(=O)NCCC1=CCCCC1)C(=O)c1cccnc1O2` gave PLK1 PBD block inactive, VDR inh inactive, Sfp inh inactive and ALOX12 inh 20µM.
O=C(CN1CCOCC1)Nc1ncc(Br)cc1Br was read as PLK1 PBD block inactive, VDR inh inactive, Sfp inh inactive and ALOX12 inh inconclusive.
For OC(c1ccccc1)(c1ccccc1)C1CCN(CCCOc2ccccc2Cl)CC1 the results were PLK1 PBD block inactive and ALOX12 inh inconclusive.
COc1ccc(CN2CCOc3ccc(C(O)c4cccnc4)cc3C2)cc1 (configuration not stated) was read as ALOX12 inh inactive.
O=C(CN1C(=O)CSC1=O)Nc1ccc(F)c(F)c1F was read as PLK1 PBD block 24µM, VDR inh inactive, Sfp inh inactive and ALOX12 inh inactive.
Screening Cc1ccc(NC(=S)Nc2cccc3cnccc23)cc1C returned PLK1 PBD block 27µM, VDR inh inconclusive, Sfp inh 40µM and ALOX12 inh inconclusive.
For O=C(Nc1nnc(SCc2ccc(Cl)cc2)s1)c1ccco1 the results were PLK1 PBD block 3µM, VDR inh inconclusive, Sfp inh inactive and ALOX12 inh inactive.
C[C@H](O)[C@@H]1C(=O)N2CCc3c([nH]c4c(-c5ccccc5)cccc34)[C@@H]2C[C@@H]1N(C)C(=O)c1cc(Cl)cc(Cl)c1 was read as ALOX12 inh inactive.
Screening CCC(C)(C)n1nnnc1C(c1cc2ccc(OC)cc2[nH]c1=O)N1CCc2ccccc21 (configuration not stated) returned PLK1 PBD block inactive, VDR inh inactive, Sfp inh 10µM and ALOX12 inh inconclusive.
Cc1ccc(N/N=C(\C#N)C(N)=S)cc1C was read as PLK1 PBD block inactive, VDR inh inconclusive, Sfp inh 56.2µM and ALOX12 inh 2µM.
`NC(=S)N=Nc1c(O)cc(O)c2[nH]c(=O)ccc12` gave PLK1 PBD block 7.5µM, VDR inh inconclusive and ALOX12 inh inconclusive.
Screening CCOC(=O)c1c(-c2ccccc2)csc1NC(=S)NC returned PLK1 PBD block inconclusive, VDR inh inactive, Sfp inh inactive and ALOX12 inh inconclusive.
For COC(OC)c1ccc(C#N)c(SCc2ccccc2)n1 the results were PLK1 PBD block inactive, VDR inh inactive, Sfp inh inactive and ALOX12 inh inactive.
For Nc1nc(-c2c[nH]c3ccccc23)cs1 the results were PLK1 PBD block inconclusive, VDR inh inactive, Sfp inh 22.4µM and ALOX12 inh inconclusive.
Screening Cc1ccc(F)c(NC(=O)/C(C#N)=C(\O)c2ccc(C(C)(C)C)cc2)c1 returned PLK1 PBD block 30µM, VDR inh inconclusive, Sfp inh inactive and ALOX12 inh inconclusive.
Screening COc1cc(/C=N/Nc2nc3ccccc3[nH]2)cc(OC)c1O returned PLK1 PBD block inactive, VDR inh inactive, Sfp inh 14.1µM and ALOX12 inh inactive.
Screening Fc1cccc(Cc2c(-c3ccco3)nc3c4ccccc4ccn23)c1 returned PLK1 PBD block inactive and ALOX12 inh inactive.
`O=C(O)c1cccc2c1C(=O)c1ccccc1-2` gave PLK1 PBD block inactive, VDR inh inactive, Sfp inh inactive and ALOX12 inh inactive.
`COc1cc(/C=N/NC(=O)C2=NNC(=O)C2C)ccc1O` (configuration not stated) gave PLK1 PBD block inactive, VDR inh inactive, Sfp inh 50.1µM and ALOX12 inh inactive.
Cc1cc(=O)[nH]c(N/N=C/c2cccs2)n1 was read as PLK1 PBD block inactive, VDR inh inactive, Sfp inh inactive and ALOX12 inh inactive.
Screening COc1cc(/C=C2/C(=O)NN(c3cccc(Cl)c3)C2=O)cc(OC)c1O returned PLK1 PBD block inactive, VDR inh 79.4µM, Sfp inh inactive and ALOX12 inh inactive.
COC(=O)CNC(=O)c1nc(-c2cccc(C(F)(F)F)c2)c2cnccn12 was read as ALOX12 inh inactive.
`Cn1c(SCc2ccc(C(C)(C)C)cc2)nnc1C1COc2ccccc2O1` (configuration not stated) gave PLK1 PBD block inactive, VDR inh inactive, Sfp inh inactive and ALOX12 inh inconclusive.
For Cc1n[nH]c(C)c1CCC(=O)N/N=C/c1c(C)[nH]c2ccccc12 the results were PLK1 PBD block inactive, VDR inh inactive, Sfp inh inactive and ALOX12 inh inactive.
